Compound activity as filed in PubChem.
Only some compounds are listed: those with a hit (about 12% of all), similar ones and a draw of the others.
BAZ2B inh = blocks human BAZ2B; Q9UIF8; AlphaScreen BAZ2B-H3K14Ac peptide displacement; Potency, µM (series often up to 114 µM), inactives show at the top dose activity change, negative = inhibition, most hits filed as inhibitors; 360,000 tested, 4.4% active; AID 504333; note: % is set by controls: 0 for no effect and ±100 for the full control effect; nearly all actives have a fitted effect of over 60% in size
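BAZ2B 50 nM plus b-H3(5-23)K14Ac 50 nM, PBS pH 7.4/0.01% Tween-20, 30 min RT; compound added (max 110 uM), 30 min RT; streptavidin donor/Ni-chelate acceptor beads 10 ug/mL final, 20 min dark; AlphaScreen read.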
L3MBTL1 inh = blocks human L3MBTL1; Q9Y468; AlphaScreen L3MBTL1–H3K9me1 peptide binding; Potency, µM (titrated, usually from 57.1 µM), without a hit: at the top dose activity, negative = inhibition, most hits filed as inhibitors; 230,000 tested, 0.66% active; note: % is set by controls: 0 for no effect and ±100 for the full control effect; nearly all actives have a fitted effect of over 60% in size
Target sequence (Q9Y468 whole entry, looked up): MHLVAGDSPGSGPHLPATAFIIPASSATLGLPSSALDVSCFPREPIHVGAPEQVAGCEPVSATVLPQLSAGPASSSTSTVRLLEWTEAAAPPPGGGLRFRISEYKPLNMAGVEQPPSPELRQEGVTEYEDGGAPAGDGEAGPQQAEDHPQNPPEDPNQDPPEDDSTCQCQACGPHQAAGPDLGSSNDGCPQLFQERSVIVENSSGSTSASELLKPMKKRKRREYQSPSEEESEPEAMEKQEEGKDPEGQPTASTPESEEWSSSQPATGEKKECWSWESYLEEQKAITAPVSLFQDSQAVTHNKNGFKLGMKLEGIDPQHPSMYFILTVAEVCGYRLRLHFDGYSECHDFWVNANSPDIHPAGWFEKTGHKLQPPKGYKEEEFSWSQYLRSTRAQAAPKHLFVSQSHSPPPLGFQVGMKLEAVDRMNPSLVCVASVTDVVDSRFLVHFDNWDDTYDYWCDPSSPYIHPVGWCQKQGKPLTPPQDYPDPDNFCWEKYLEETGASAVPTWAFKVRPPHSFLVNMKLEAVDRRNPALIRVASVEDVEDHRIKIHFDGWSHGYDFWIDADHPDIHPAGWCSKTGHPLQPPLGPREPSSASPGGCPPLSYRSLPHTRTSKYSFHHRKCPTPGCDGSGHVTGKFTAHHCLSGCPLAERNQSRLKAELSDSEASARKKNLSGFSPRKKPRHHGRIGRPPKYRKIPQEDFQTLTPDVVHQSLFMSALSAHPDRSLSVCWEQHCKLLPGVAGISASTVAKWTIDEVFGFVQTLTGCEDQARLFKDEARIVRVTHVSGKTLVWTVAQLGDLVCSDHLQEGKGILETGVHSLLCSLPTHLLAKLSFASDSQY
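L3MBTL1 (50 nM) pre-complexed 30 min with biotinylated H3(1-15)K9me1 peptide (75 nM), then compounds added for 30 min at room temperature; AlphaScreen streptavidin donor/nickel chelate acceptor beads (10 ug/mL final) read after 30 min dark incubation.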
Sfp PPTase inh = blocks B. subtilis Sfp PPTase activity; Potency, µM, for inactives: largest response in the series, negative = inhibition, actives largely listed as inhibitors; 310,000 tested, 3.5% active; Biochemical Sfp PPTase activity, qHTS;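 note: the enzyme is Sfp with the accession as filed and its product quenches rhodamine fluorescence; 0% = enzyme reaction without inhibitor and -100% = no enzyme wells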
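Fluorescence-quenching assay with 15 nM Sfp, 5 uM rhodamine-CoA and 12.5 uM BHQ-2-labelled ybbR peptide in pH 7.6 Hepes/MgCl2 buffer. Enzyme was pre-incubated with compound for 15 min at room temperature. Rate was taken from the 30-min fluorescence change (525/598 nm).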
G9a inh = inhibitors of human histone lysine methyltransferase G9a. Potency, µM (highest dose often 102 µM), without a hit: at the top dose activity, negative = inhibition, most hits filed as inhibitors. 350,000 tested, 8.8% active. AID 504332. Q96KQ7. G9a H3K9 monomethylation, AlphaScreen, 2 h; note: % is set by controls: 0 for no effect and ±100 for the full control effect; nearly all actives have a fitted effect of over 75% in size
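Chemiluminescent proximity detection of H3K9 monomethylation, read after 10 min bead incubation in the dark. Reaction: 20 nM G9a, 500 nM biotin-H3K9 peptide, 20 uM SAM cofactor, 2 h, room temperature, following 15 min enzyme-compound preincubation.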
HP1b chromo inh = inhibitors of HP1-beta chromodomain binding to methylated histone tails | 390,000 tested, 0.56% active | P83916 | AlphaScreen HP1-beta / biotin-H3K9me3 peptide binding | AID 540317 | Potency, µM (highest dose often 114 µM), for inactives: at the top dose activity change, negative = inhibition, usual class: inhibitors; note: nearly all actives have a fitted effect of over 70% in size
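Compound inhibition of the preformed complex between 50 nM HP1-beta and 50 nM biotinylated H3K9me3 peptide was read by AlphaScreen. Buffer was PBS pH 7.4 with 0.01% Tween-20. Incubations ran 30 min at room temperature, with 10 ug/mL donor/acceptor beads.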
JMJD2A Tudor = JMJD2A Tudor domain (human) inhibition; AlphaScreen JMJD2A-Tudor / H3K4me3 peptide binding; 390,000 tested, 4.4% active; Potency, µM (top dose mostly 114 µM), for the others: at the top dose activity change, negative = inhibition, actives largely listed as inhibitors; note: % is set by controls: 0 for no effect and ±100 for the full control effect; nearly all actives have a fitted effect of over 50% in size
* marks the source's active call; other numbers are inactive results; ? = inconclusive; / = not tested or not shown; [ ] = dose if it differs, or a comment. Calls come from the whole dose curve; as a rule, active = well fitted curve in the direction sought with a large enough effect; inconclusive = small, poorly fitted or top-dose-only effect, or another doubt; inactive = no such curve, though single readings can be large; an effect the other way counts as inactive or inconclusive. Potency is the fitted concentration of half-maximal effect.

SMILES	BAZ2B inh	L3MBTL1 inh	Sfp PPTase inh	G9a inh	HP1b chromo inh	JMJD2A Tudor
CC1C(=O)OC2C(O)C34C5CC(C(C)(C)C)C36C(OC(=O)C6O)OC4(C(=O)O5)C12O (stereo unspecified)	/	/	4%	/	/	/
O=Cc1coc2ccc3ccccc3c2c1=O	-5%	-9%	16%	50µM*	-21%	?
Cc1cc(C)cc(NS(=O)(=O)c2ccc(NC(=S)NC(=O)c3ccc(Br)o3)cc2)c1	-6%	/	?	?	?	?
O=C(CCN1C(=O)/C(=C/c2ccc(Cl)cc2)SC1=S)Nc1ccc(C(=O)O)cc1	-16%	/	-4%	?	71µM*	?
COc1ccc(C(C[N+](=O)[O-])c2c(-c3ccccc3)cc3ccccn23)c(OC)c1 (stereo unspecified)	79µM*	/	45µM*	10µM*	0%	?
CCn1c(=O)c2c3c(sc2n2c(=S)[nH]nc12)CCC3	8%	/	-6%	3.2µM*	4%	7.9µM*
CCCCC/C=C\C\C=C/C=C/C=C/[C@@H](O)[C@@H](O)CCCC(=O)O	/	/	5%	/	/	/
Cc1cccc(C(=O)NC(=S)Nc2ccccc2C(=O)O)c1	-11%	1%	?	45µM*	?	-25%
CCOC(=O)c1ccc(Nc2nc(N)c3cc(OC)c(OC)cc3n2)cc1	-5%	/	79µM*	-26%[59 µM]	50%	-9%
CC(C)NC(=O)Cn1cc(C(=O)COc2ccccc2)c2ccccc21	-28%	1%	-7%	-2%	44%	-6%
Cc1nc2c(c(C)c1CCC(=O)NCc1ccc(F)cc1)c(=O)n(C)c(=O)n2C	-7%	/	/	1%[59 µM]	8%	-14%
Cc1ccc(OCCSc2nnc(-c3ccncc3)n2C)cc1	0%	4%	10%	40µM*	22%	-2%
COc1cc(NC(=O)c2cccc(C)c2)ccc1NC(=O)c1cc2ccccc2o1	0%	/	20%	18%	17%	-4%
Cc1cccc(C(=O)NC(=S)NNC(=O)c2ccccc2Cl)c1	-5%	13%	-19%	7.9µM*	-16%	-28%
c1ccc(C2=Nc3ccccc3SC2c2nc3ccccc3[nH]2)cc1 (stereo unspecified)	?	/	40µM*	13µM*	/	/
CCCCCCc1ccc(N2C[C@H](Cc3ccccc3)[C@@H](CC(=O)Nc3ccccc3)C2=O)cc1	-5%[57.1 µM]	-6%	13%	?	20%	-22%
CN1CCN(c2ncc3nc(-c4ccc(Cl)cc4)c(=O)n(CCC#N)c3n2)CC1	/	/	16%	4%[12.7 µM]	/	/
COc1ccc(NC(=O)CN(c2cc(C)cc(C)c2)S(=O)(=O)c2c(C)n[nH]c2C)cc1	6%	/	10%	-16%	-9%	50µM*
c1csc(C2C3=C(Nc4ncnn42)c2ccccc2OC3)c1 (stereo unspecified)	-37%	1%	50µM*	?	24%	?
CCc1ccc(N2CCn3c2nc2c3c(=O)n(Cc3cccc(C)c3)c(=O)n2C)cc1	-3%	/	/	7%[59 µM]	17%	-3%
CC(=O)Nc1ccc(N=NC2C(=O)N(C(N)=S)N=C2C)cc1 (stereo unspecified)	-17%	-6%	?	79µM*	18%	-22%
COc1ccc(Nc2nc(N)c3cc(OC)c(OC)cc3n2)cc1	?	/	/	?	-1%	?
CC1(C)CC2CC(C)(CN2C(=O)COC(=O)c2cccc([N+](=O)[O-])c2)C1 (stereo unspecified)	/	-6%	/	/	24%	-3%
O=C(O)c1cnn2c1C(=O)N(Cc1cccs1)CC2	22µM*	/	8%	40µM*	32µM*	?
COc1cc2cc(CN(Cc3nnnn3Cc3ccco3)C3CCCCC3)c(=O)[nH]c2cc1OC	-10%	-12%	10µM*	40µM*	-16%	?
CCCCNC(=O)c1ccc(Cn2c(=S)[nH]c3c([nH]c4ccc(OC)cc43)c2=O)cc1	-5%	2%	10%	-19%	16%	-32%
Cc1nn(S(=O)(=O)c2ccc(C(C)(C)C)cc2)c(C)c1S(=O)(=O)N1CCOCC1	-25%	/	15%	?	56%	?
